The values that follow come from PubChem BioAssay (NCI).

Values joined by “and” are separate entries in the source; they are usually repeats but may differ in a detail not shown here. Equal entries are not always repeated. About 83,000 compounds went through this panel and 20% of them were active in at least one assay; those are over-represented in the sample as a whole.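 Cells were grown in 96-well plates and exposed to the test compound at a single concentration for 48 hours; results are reported as percent growth, with values below 10 considered active.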 Active and inactive are the calls of the source.

The experiment has as its system TK-10 renal. The experiment is described as follows: NCI-60 one-dose screen, 48 h (100 = growth as untreated, 0 = no growth, -100 = all killed). Particulars: 10 µM unless noted.
As for `CC1CCCC(=O)O1` (configuration not stated), the growth is 103% (inactive) and 108% (inactive).

Turning to `Cc1ccc(S(=O)(=O)NCN2C(=O)c3ccccc3C2=O)cc1`, the growth was 108% (inactive).

As for `O=C(N/N=C/c1cccc2ccccc12)C1CC1`, the growth was 131% (inactive) and 121% (inactive).

With `CN(C)CCCNC1=C(Cl)C(=O)c2ccccc2C1=O`, the growth is 120% (inactive) and 116% (inactive).

Turning to `COc1ccc2nc(Cl)cc(C)c2c1`, the growth was 73.7% (inactive) and 78.9% (inactive).

As for `CN(C)c1ccc(C(=C2C=CC(=[N+](C)C)C=C2)c2ccccc2Cl)cc1`, the growth is -30.6% (active) and -72.4% (active).

Turning to `OCc1ccccn1`, the growth was 100% (inactive).

On to `Nc1ccccc1SC1CC(=O)N(c2cccc3ccccc23)C1=O` (configuration not stated), for which the growth was 113% (inactive).

Turning to `CC(=O)Nc1cccc2c1CCCC2`, the growth is 85.6% (inactive) and 83.7% (inactive).

`CCN1CCN(CCNc2nccc(-c3c(-c4cccc(O)c4)nc4sccn34)n2)S1(=O)=O`: the growth is 92.8% (inactive).

On to `NC(=O)c1ccccc1OCC(O)CO` (configuration not stated), for which the growth was 110% (inactive).

On to `Nc1ccccc1Nc1ccccc1`, for which the growth was 111% (inactive) and 88.4% (inactive).

On to `N/C(=N\N=C\c1ccc2c(c1)OCO2)N/N=C\c1ccc2c(c1)OCO2`, for which the growth was 140% (inactive) and 153% (inactive).

Consider `N#C/C(=C/c1c(O)ccc2ccccc12)C(N)=O`, for which the growth is 114% (inactive).

As for `Oc1ccc(/C=C/c2ccccc2)cc1`, the growth is 92.9% (inactive) and 65.1% (inactive).

Take `COc1ccc2ccccc2c1/C=N/N1CCCCC1`: the growth was 105% (inactive).

Consider `O=C(Nc1cccc(-n2ccc3c(NC(=O)c4ccccc4)nccc32)c1)c1ccc(Cl)c(C(F)(F)F)c1`, for which the growth was 93.1% (inactive).

As to `CCOc1ccc(Nc2c3ccccc3nc3ccccc23)cc1`, the growth was 93.3% (inactive) and 35.1% (inactive) and 32.7% (inactive).

Regarding `CCOc1ccc2cc(-c3nn(CC4CCN(C)CC4)c4ncnc(N)c34)ccc2c1`, the growth was 70.9% (inactive) and 77.8% (inactive).

As for `S=C(S)N1CCCC1`, the growth is 96.5% (inactive) and 96.3% (inactive).

Take `O=C1C2=C(C(=O)c3ccccc31)C(O)(S(=O)(=O)O)C(O)(S(=O)(=O)O)C1N=CC=CC21` (configuration not stated): the growth is 71.8% (inactive) and 68.1% (inactive).

On to `Cc1cc(O)c2c(c1)C(=O)c1cc(O)cc(O)c1C2=O`, for which the growth was 104% (inactive) and 95.4% (inactive).

On to `CCN(CC)CCC(CNc1ccnc2cc(Cl)ccc12)c1ccc(OC)cc1` (configuration not stated), for which the growth is 58.5% (inactive) and 46.3% (inactive).

Consider `O=[N+]([O-])c1ccc2nc3c4ccccc4c4ccccc4c3nc2c1`, for which the growth is 67.8% (inactive).

As for `COc1cc2nc(N3CCC[C@@H](NC(=O)C4COc5ccccc5O4)C3)nc(N)c2cc1OC` (some centres not stated), the growth was 98.6% (inactive) and 89.7% (inactive).

Regarding `NC(=S)NN=C1CCC(C2CCCCC2)CC1` (configuration not stated), the growth is 113% (inactive) and 104% (inactive).

As for `CCOC(=O)c1sc(N)nc1-c1ccccc1`, the growth is 99% (inactive).

On to `Cc1ccc2nc3c(nc2c1)-c1cccc2cccc-3c12`, for which the growth is 83.5% (inactive).

On to `CCN(CC)CCCC(C)Nc1ccnc2cc(Oc3ccccc3)ccc12` (configuration not stated), for which the growth is 91.3% (inactive).

With `CN1C(=O)C(N=Nc2ccc([N+](=O)[O-])cc2)SC1=S` (configuration not stated), the growth was 86.8% (inactive) and 101% (inactive).

Consider `COc1ccccc1NC(=O)OCC#CCOC(=O)Nc1ccccc1OC`, for which the growth is 99.2% (inactive) and 91.2% (inactive).

In the case of `O[C@H](c1cc(C(F)(F)F)nc2c(C(F)(F)F)cccc12)[C@@H]1CCCCN1`, the growth is 56.9% (inactive) and 63.8% (inactive).

Regarding `N#C/C(=C1C=C/C(=N/O)C(Br)=C/1)c1ccccc1`, the growth was 45% (inactive).

Consider `CC1=C[C@H]2c3c(c(O)c(O)c4oc5cc(O)cc(O)c5c(=O)c34)[C@H](c3cc(O)c(O)c4oc5cc(O)cc(O)c5c(=O)c34)[C@H]2C(C)(C)C1`, for which the growth was 30.1% (inactive) and -5.84% (active).

Consider `COc1ccc(/C(C#N)=C/c2ccccn2)cc1`, for which the growth was 104% (inactive) and 117% (inactive).

As to `CC(=O)Oc1cc(C(=O)O)cc(OC(C)=O)c1OC(C)=O`, the growth is 115% (inactive) and 102% (inactive).

As for `COc1ccc(Cn2c(NCCN=C(N)N)nc(=O)n(Cc3ccc(F)cc3)c2=O)cc1`, the growth was 103% (inactive) and 104% (inactive).
